Measured values reported in PubChem BioAssay (NCI).
This is part of a sample that, as a whole, favours compounds with a hit. Of some 83,000 tested, about 20% had one in any assay.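 Compound tested at a single concentration for 48 hours in 96-well plates; a percent growth value below 10 was scored as active.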 A number with no mark means an inactive call. The source made the active and inactive calls.

Key:
Assay in all cases: NCI-60 one-dose screen, 48 h (100 = growth as untreated, 0 = no growth, -100 = all killed)
Conditions in all cases: 10 µM
HCT-15 colon = system: HCT-15 colon
HT29 colon = system: HT29 colon
SNB-75 CNS = system: SNB-75 CNS
SNB-19 CNS = system: SNB-19 CNS
PC-3 prostate = system: PC-3 prostate
SK-MEL-5 melanoma = system: SK-MEL-5 melanoma
UACC-62 melanoma = system: UACC-62 melanoma
LOX IMVI melanoma = system: LOX IMVI melanoma
SK-MEL-28 melanoma = system: SK-MEL-28 melanoma
SK-MEL-2 melanoma = system: SK-MEL-2 melanoma
EKVX NSCLC = system: EKVX NSCLC
SN12C renal = system: SN12C renal
UO-31 renal = system: UO-31 renal
TK-10 renal = system: TK-10 renal
ACHN renal = system: ACHN renal
CAKI-1 renal = system: CAKI-1 renal
A498 renal = system: A498 renal
CCRF-CEM leukemia = system: CCRF-CEM leukemia
MOLT-4 leukemia = system: MOLT-4 leukemia

| SMILES | growth (HCT-15 colon) | growth (HT29 colon) | growth (SNB-75 CNS) | growth (SNB-19 CNS) | growth (PC-3 prostate) | growth (SK-MEL-5 melanoma) | growth (UACC-62 melanoma) | growth (LOX IMVI melanoma) | growth (SK-MEL-28 melanoma) | growth (SK-MEL-2 melanoma) | growth (EKVX NSCLC) | growth (SN12C renal) | growth (UO-31 renal) | growth (TK-10 renal) | growth (ACHN renal) | growth (CAKI-1 renal) | growth (A498 renal) | growth (CCRF-CEM leukemia) | growth (MOLT-4 leukemia) |
| --- | --- | --- | --- | --- | --- | --- | --- | --- | --- | --- | --- | --- | --- | --- | --- | --- | --- | --- | --- |
| COc1ccc(C(=O)N2C=Cc3ccccc3C2C#N)cc1 (stereo not given) | 90.7% | 110% | 94.1% | 93.6% | 93.2% | 101% | 92.5% | 95.4% | 95.3% | 101% | 99.4% | 89.3% | 73.9% | 100% | 96.4% | 87.3% | 91.1% | 92.7% | 83.4% |
| O=C1CCn2c1c(O)c1ccccc1c2=O | 114% | 108% | 86.6% | 110% | 100% | 103% | 113% | 107% | 107% | 126% | 94% | 108% | 96.5% | 107% | 111% | 86.3% |  | 99.6% | 106% |
| Nc1c(Br)cc(Br)c2c1[nH]c(=O)c1ccccc12 | 75.2% | 98.4% | -33.9% (active) | 94.1% | 80.3% | 71.3% | 87.6% | 83.7% | 86.8% | 98.6% | 57% | 80.1% | 27.8% | 31.5% | 10.9% | 68.6% | 53.8% | 93.2% | 80.8% |
| CN(C)c1ccc(/C=N/NC(=O)c2cccc3ccccc23)c(Cl)c1 | 27.9% | 12.9% | 20.3% | 52.6% | 20.3% | 24.3% | 46.4% | 37.9% | 42% | 28% | 45.2% | 42.9% | 57.5% | 63.8% | 51.2% | 48.5% | -3.25% (active) | 10.1% |  |
| CC(=O)[C@H]1CC[C@]2(C)[C@@H]1CC[C@@H]1[C@@]3(C)CC(CCC#N)(CCC#N)C(=O)C(C)(C)[C@@H]3CC[C@]12C | 100% | 98.8% | 84.5% | 93.7% | 93.8% | 86.6% | 82.4% | 94.1% | 93.9% | 102% | 91.8% | 91.8% | 82% | 104% | 95.2% |  | 88.9% |  |  |
| COc1ccc(-c2nn(-c3cccc(Cl)c3)cc2-c2cc(-c3cccs3)[nH]c(=S)n2)cc1 | 45.7% | 62.2% | 67.4% | 44.7% | 48.5% | 52.2% | 44.9% | 43.4% | 57.3% | 71.3% | 44.6% | 61.1% | 24.3% | 66.7% | 48.4% | 12.5% |  | 39.5% | 21.9% |
| N#CC1=CC2CN(Cc3ccccc3)C1C1C(=O)N(c3ccccc3)C(=O)C21 (stereo not given) | 96.5% | 103% | 91.1% | 101% | 101% | 93.3% | 90.7% | 89.2% | 102% | 105% | 94.7% | 100% | 74.7% | 96.2% | 103% | 101% |  | 97.2% | 89.5% |
| O=C1/C=C/[C@@H](O)[C@@H]2C[C@@H](O)C[C@H]2/C=C/CCC[C@H](C(F)(F)F)O1 | 6.45% (active) | -28.3% (active) | 39.1% | 65.6% | 25.1% | -98.3% (active) | -3.9% (active) | -90.6% (active) | -8.65% (active) | -18.3% (active) | 10.3% | 4.4% (active) | -6.75% (active) | -21% (active) | 3.63% (active) | 4.59% (active) | -18.2% (active) | 1.24% (active) | -0.315% (active) |
